PubChem BioAssay (EPA / NIEHS)
Records with an inconclusive call do not appear. Activity calls are given as the source filed them. How the source made its calls, unless noted: active means hit-call score of the fitted dose curve at least 0.9, where 1 is the maximum; inconclusive means response in the unintended direction; inactive means score below 0.9.

Assays:
PGR (gene 5241) [1] = biological target: PGR (gene 5241) (UniProt P06401); assay: TOX21_PR_BLA_Followup_Agonist_ratio: Tox21 HEK293 Progesterone Receptor (PR) Agonism Beta-lactamase Follow-Up Assay, Ratio (AID 2283933)
Summary of the method: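 Read-out: ratio of cleaved (ch2) to uncleaved (ch1) beta-lactamase substrate fluorescence, gain-of-signal relative to DMSO baseline. Cells: PR-UAS-bla HEK293T, 2% charcoal-stripped FBS; compound exposure 16 hr, 37C; substrate 2 hr, RT.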

PGR (gene 5241) [2] = biological target: PGR (gene 5241) (UniProt P06401); assay: TOX21_PR_BLA_Followup_Antagonist_ratio: Tox21 HEK293 Progesterone Receptor (PR) Antagonism Beta-lactamase Follow-Up Assay, Ratio (AID 2283934)
Summary of the method: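 Read-out: blue/green beta-lactamase FRET ratio (cleaved ch2 over uncleaved ch1), fitted relative to DMSO baseline. Cells: PR-UAS-bla HEK293T, GAL4-UAS reporter, stimulated with 1 nM R5020 final; 16 hr compound exposure, 37C.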

[3] = TOX21_PR_BLA_Followup_Agonist_viability: Viability Assessment in the Tox21 HEK293 Progesterone Receptor (PR) Agonism Beta-lactamase Follow-Up Assay (AID 2283935);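 further: signal loss means lower viability so actives are cytotoxic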
Summary of the method: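 Luminescent ATP quantitation (CellTiter-Glo, 30 min, room temperature) in the same wells as the beta-lactamase read, on PR-UAS-bla HEK293T cells exposed to compound for 16 hr at 37C in 2% charcoal-stripped serum.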

[4] = TOX21_PR_BLA_Followup_Antagonist_viability: Viability Assessment in the Tox21 HEK293 Progesterone Receptor (PR) Antagonism Beta-lactamase Follow-Up Assay (AID 2283936);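 further: cells exposed to compound with R5020 agonist for 16 h; hits lower the luminescence signal meaning cytotoxicity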
Summary of the method: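 PR-UAS-bla HEK293T cells in medium with 2% charcoal-stripped FBS were treated with compounds plus R5020 for 16 hr at 37C. After the beta-lactamase read, CellTiter-Glo was added to the same wells and luminescence read after 30 min at room temperature.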

PGR (gene 5241) [5] = biological target: PGR (gene 5241) (UniProt P06401); assay: TOX21_PR_LUC_Followup_Agonist: Tox21 HEK293 Progesterone Receptor (PR) Agonism Luciferase Follow-Up Assay (AID 2283937; active means hit-call score of the fitted dose curve at least 0.9, where 1 is the maximum; inactive means score below 0.9)
Summary of the method: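 Luminescence read-out (ONE-Glo, 30 min at room temperature) of PR-driven luciferase in HEK293-PR-A-luc cells after 16 h compound exposure at 37C; gain of signal fitted relative to DMSO baseline.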

PGR (gene 5241) [6] = biological target: PGR (gene 5241) (UniProt P06401); assay: TOX21_PR_LUC_Followup_Antagonist: Tox21 HEK293 Progesterone Receptor (PR) Antagonism Luciferase Follow-Up Assay (AID 2283938);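 further: curve fitted upward as signal gain over DMSO baseline despite antagonist label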
Summary of the method: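 A follow-up to the PR bla screen using HEK293-PR-A-luc cells, multiplexed with cell viability to flag cytotoxicity. Reporter luminescence after 16 h compound exposure was analysed relative to DMSO.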

[7] = TOX21_PR_LUC_Followup_Antagonist_viability: Viability Assessment in the Tox21 HEK293 Progesterone Receptor (PR) Antagonism Luciferase Follow-Up Assay (AID 2283940)
Summary of the method: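 Read-out: CellTiter-Glo ATP luminescence, loss of signal taken as reduced viability. Cells: HEK293-PR-A-luc, 3,000/well, 5 h settling, then 16 h compound exposure at 37C, 0% CO2.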

[8] = TOX21_PR_LUC_Followup_Agonist_viability: Viability Assessment in the Tox21 HEK293 Progesterone Receptor (PR) Agonism Luciferase Follow-Up Assay (AID 2283941);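 further: loss of signal means cytotoxicity so actives lower viability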
Summary of the method: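 Cytotoxicity counter-screen: ATP content by CellTiter-Glo luminescence, loss of signal = reduced viability. HEK293-PR-A-luc, 3,000 cells/well, compound exposure 16 h, 37C.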

[9] = biological target: Thyroid hormone receptor alpha (Rattus norvegicus) + Thyroid hormone receptor beta (Rattus norvegicus) (UniProt P18113+P63059); assay: TOX21_TR_LUC_GH3_Antagonist_Followup: Tox21 GH3 Thyroid Hormone Receptor Antagonism Luciferase Follow-Up Assay (AID 2283942)
Summary of the method: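 In a GH3 luciferase reporter line, test chemicals spanning 92 uM to 5nM final are co-incubated 24 h with 1.0 nM T3. Activity is expressed as relative luminescence units and analysed relative to DMSO.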

THRA (gene 7067) = THRA (gene 7067) (UniProt P10827); assay: TOX21_TRA_COA_Antagonist_Followup_ratio: Tox21 Thyroid Hormone Receptor alpha Antagonism through Coactivator Recruitment Follow-Up Assay, Ratio (AID 2283953)
Summary of the method: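 We measured antagonism of T3-type coactivator recruitment using a TR-FRET ratio (emission 520 and 495 nm) between a Tb-labelled anti-GST antibody on TRα LBD (2.5 nM) and SRC-2 peptide (200 nM). Activity was scaled between DMSO and T3 wells.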

[10] = TOX21_TRB_BLA_Antagonist_Followup_viability: Viability Assessment in the Tox21 Thyroid Hormone Receptor beta Antagonism Beta-lactamase (BLA) Follow-Up Assay (AID 2283961)
Summary of the method: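 Cytotoxicity is measured in parallel with the antagonist-mode TRβ beta-lactamase screen, using ATP-coupled luciferase luminescence. Engineered HEK293T cells are treated for 18 h with 11-point compound series in triplicate.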

THRB (gene 7068) = THRB (gene 7068) (UniProt P10828); assay: TOX21_TRB_COA_Antagonist_Followup_ratio: Tox21 Thyroid Hormone Receptor beta Antagonism through Coactivator Recruitment Follow-Up Assay, Ratio (AID 2283967)
Summary of the method: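 Coactivator (SRC-2) recruitment to purified GST-TRβ ligand-binding domain is monitored by terbium-to-fluorescein energy transfer, emission ratio 520:495 nm. DMSO wells define 0% and T3 wells 100% activity.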

[11] = TOX21_TR_RXR_BLA_Antagonist_Followup_viability: Viability Assessment in the Tox21 Thyroid Hormone Receptor beta Retinoid X Receptor alpha (RXRa) Antagonism Beta-lactamase (BLA) Follow-Up Assay (AID 2283979)
Summary of the method: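 RXRa-UAS-bla HEK293T cells seeded 2,500/well in phenol red-free DMEM with 2% charcoal-stripped FBS, attached 5 h, then exposed to compounds at 11 concentrations in triplicate for 16 h at 37C/5% CO2. Viability read by CellTiter-Glo ATP luminescence; bidirectional fit versus DMSO.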

[12] = CCTE_Harrill_HTTr_Viability_MCF7: CCTE's 6-hour Cell Viability Assessment for the High-Throughput Transcriptomics (HTTr) Platform, in MCF-7 cells cultured in DMEM + 10% fetal bovine serum, Harrill Lab (AID 2284010; active means hit-call score of the fitted dose curve at least 0.9, where 1 is the maximum; inactive means score below 0.9)
Summary of the method: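 PI exclusion, high-content imaging; 8-pt dilution series, 6 h exposure; bidirectional fit vs DMSO (neg. ctrl/baseline); gain of signal = loss of membrane integrity.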

[13] = CCTE_Harrill_HTTr_Apoptosis_MCF7: CCTE's 6-hour Apoptosis Assessment for the High-Throughput Transcriptomics (HTTr) Platform, in MCF-7 cells cultured in DMEM + 10% fetal bovine serum, Harrill Lab (AID 2284011; active means hit-call score of the fitted dose curve at least 0.9, where 1 is the maximum; inactive means score below 0.9)
Summary of the method: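 Cells are dosed with test chemicals at eight concentrations and imaged 6 hours later for caspase-3/7 activity using a green fluorogenic detection reagent. Activity is fitted in both directions against DMSO controls.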

[14] = CCTE_Harrill_HTTr_CellCount_MCF7: CCTE's Cell Proliferation Assessment for the High-Throughput Transcriptomics (HTTr) Platform, Harrill Lab (AID 2284012);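 further: count of Hoechst-stained nuclei per well by high-content imaging in MCF-7 cells; cells exposed to compound for six hours; intended direction is loss of nuclei count meaning fewer cells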
Summary of the method: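 Readout: Hoechst nuclear count by high-content imaging. MCF-7, 8-point dilution series, 6 h exposure. Bidirectional fit vs DMSO baseline.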

Measured: AC50

Sequence of PGR (gene 5241) (P06401 whole entry, looked up, the tested form may be a part): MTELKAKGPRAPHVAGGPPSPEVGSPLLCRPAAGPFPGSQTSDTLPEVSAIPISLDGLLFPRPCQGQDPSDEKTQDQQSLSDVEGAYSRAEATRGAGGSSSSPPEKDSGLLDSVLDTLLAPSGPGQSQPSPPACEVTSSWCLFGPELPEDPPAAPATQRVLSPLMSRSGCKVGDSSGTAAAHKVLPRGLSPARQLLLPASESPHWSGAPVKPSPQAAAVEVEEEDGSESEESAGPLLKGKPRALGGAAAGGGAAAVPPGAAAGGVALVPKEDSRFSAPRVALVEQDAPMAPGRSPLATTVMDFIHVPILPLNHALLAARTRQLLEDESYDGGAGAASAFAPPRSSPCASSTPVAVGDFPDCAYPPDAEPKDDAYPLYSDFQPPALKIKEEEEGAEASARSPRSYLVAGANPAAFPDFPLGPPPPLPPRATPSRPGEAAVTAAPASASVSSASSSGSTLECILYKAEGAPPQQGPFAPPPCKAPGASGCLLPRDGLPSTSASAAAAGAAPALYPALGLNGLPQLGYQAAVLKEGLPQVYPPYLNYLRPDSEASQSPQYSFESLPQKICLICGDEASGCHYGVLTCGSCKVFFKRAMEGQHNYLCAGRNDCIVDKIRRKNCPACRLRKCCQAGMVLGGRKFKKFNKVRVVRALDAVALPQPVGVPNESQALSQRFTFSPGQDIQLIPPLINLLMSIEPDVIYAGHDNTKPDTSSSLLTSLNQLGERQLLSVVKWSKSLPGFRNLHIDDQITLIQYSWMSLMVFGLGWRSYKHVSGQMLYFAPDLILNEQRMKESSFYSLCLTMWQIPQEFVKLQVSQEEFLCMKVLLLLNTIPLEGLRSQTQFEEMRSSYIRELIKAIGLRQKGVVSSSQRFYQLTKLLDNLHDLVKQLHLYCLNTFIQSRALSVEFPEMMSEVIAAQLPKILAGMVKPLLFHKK
Sequence of THRB (gene 7068) (P10828 whole entry, looked up, the tested form may be a part): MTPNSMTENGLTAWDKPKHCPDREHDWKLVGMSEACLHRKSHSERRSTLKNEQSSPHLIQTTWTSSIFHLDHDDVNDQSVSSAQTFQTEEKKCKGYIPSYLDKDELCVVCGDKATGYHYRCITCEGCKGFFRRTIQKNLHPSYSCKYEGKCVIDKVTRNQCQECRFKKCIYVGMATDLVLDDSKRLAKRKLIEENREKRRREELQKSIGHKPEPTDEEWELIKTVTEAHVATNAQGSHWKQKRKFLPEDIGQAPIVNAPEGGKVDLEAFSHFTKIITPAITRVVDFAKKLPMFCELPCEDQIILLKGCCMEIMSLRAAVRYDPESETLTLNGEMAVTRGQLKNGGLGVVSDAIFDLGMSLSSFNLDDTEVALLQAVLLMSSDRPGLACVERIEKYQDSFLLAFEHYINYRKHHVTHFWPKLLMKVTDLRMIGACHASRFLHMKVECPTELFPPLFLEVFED
Sequence of THRA (gene 7067) (P10827 whole entry, looked up, the tested form may be a part): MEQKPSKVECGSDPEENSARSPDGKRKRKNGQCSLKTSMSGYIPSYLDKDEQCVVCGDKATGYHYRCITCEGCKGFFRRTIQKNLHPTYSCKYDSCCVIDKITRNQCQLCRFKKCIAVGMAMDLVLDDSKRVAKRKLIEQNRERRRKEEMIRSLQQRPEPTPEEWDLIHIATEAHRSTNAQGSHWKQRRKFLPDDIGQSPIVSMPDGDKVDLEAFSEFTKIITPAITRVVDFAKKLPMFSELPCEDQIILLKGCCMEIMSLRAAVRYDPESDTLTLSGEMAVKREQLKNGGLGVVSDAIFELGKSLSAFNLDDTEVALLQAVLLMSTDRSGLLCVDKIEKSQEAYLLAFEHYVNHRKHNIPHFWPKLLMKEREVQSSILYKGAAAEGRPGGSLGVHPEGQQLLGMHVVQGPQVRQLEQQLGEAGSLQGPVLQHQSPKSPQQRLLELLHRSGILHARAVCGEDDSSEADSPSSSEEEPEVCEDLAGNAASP

CC(=O)O[C@@H]1CC2C3CCc4cc(OC(=O)c5ccccc5)ccc4C3CCC2(C)[C@H]1OC(C)=O (stereo partly specified)
inactive: PGR (gene 5241) [1] | [3] | [4] | [7] | [8]
active: PGR (gene 5241) [2] 5.65 µM | PGR (gene 5241) [5] 20.1 µM | PGR (gene 5241) [6] 1.05 µM

COC(=O)C1=C(C)NC(C)=C(C(=O)OC(C)C)C1c1cccc2nonc12 (stereo unspecified)
active: PGR (gene 5241) [2] 19.4 µM | PGR (gene 5241) [6] 18.1 µM
inactive: PGR (gene 5241) [1] | [3] | [4] | PGR (gene 5241) [5] | [7] | [8]

Cc1ccc(Nc2nccc(N(C)c3ccc4c(C)n(C)nc4c3)n2)cc1S(N)(=O)=O
active: [9] 31.3 µM | [10] 19.2 µM | THRB (gene 7068) 19.2 µM
inactive: THRA (gene 7067) | [11]

CC(=O)c1cccc2ccccc12
inactive: [12] | [13]

CCOC(=O)C(C)CC (stereo unspecified)
inactive: [12] | [13]

CCCCc1nc(Cl)c(CO)n1Cc1ccc(-c2ccccc2-c2nnn[nH]2)cc1
inactive: [12] | [13] | [14]

CCC(=O)O[C@H]1[C@H](O[C@@H]2[C@@H](C)[C@H](O[C@H]3C[C@@](C)(OC)[C@@H](O)[C@H](C)O3)[C@@H](C)C(=O)O[C@H](CC)[C@@](C)(O)[C@H](O)[C@@H](C)C(=O)[C@H](C)C[C@@]2(C)O)O[C@H](C)C[C@@H]1N(C)C
inactive: [12] | [13] | [14]
